Experimental findings from the supplement of paper PMC6518042 are described below.

One assay concerns Pectobacterium parmentieri SCC3193. Kind of assay: DuctApe activity index (growth/respiration on compound as sole nutrient source, blank-subtracted) (activity index (0-3)); higher = stronger utilization of the compound, active = 3 or more. The note with it: nutrient role (plate category): carbon. How it is done: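 Biolog Phenotype Microarray plates PM1, PM2A (carbon), PM3 (nitrogen) and PM4 (phosphorus/sulfur) inoculated with P. parmentieri SCC3193 in M9-C minimal salts medium with Biolog dye A, and read in the OmniLog for 46 h. Each well was tested in triplicate and the experiment was run twice. DuctApe computed a blank-subtracted activity index (AV, 0-3) from the mean curves; growth is positive at AV >= 3 and negative at AV <= 2.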
Consider `OC[C@H]1O[C@H](OC[C@H]2O[C@H](OC[C@H]3O[C@H](O[C@]4(CO)O[C@H](CO)[C@@H](O)[C@@H]4O)[C@H](O)[C@@H](O)[C@@H]3O)[C@H](O)[C@@H](O)[C@H]2O)[C@H](O)[C@@H](O)[C@H]1O` [Stachyose], for which the DuctApe activity index was 3 (active). On the same count and under the same terms, with `OCC1(O)OC[C@@H](O)[C@@H](O)[C@H]1O` (stereo partly drawn) [D-Psicose] the figure was 3 (active); with `CO[C@H]1O[C@H](CO)[C@H](O)[C@H](O)[C@H]1O` [a-Methyl-D-Galactoside], 3 (active). Still for that read-out and setting: the result for `CC(=O)N[C@H]1[C@H]([C@H](O)[C@H](O)CO)OC(O)(C(=O)O)C[C@@H]1O` (some centres not stated) [N-Acetyl-Neuraminic acid] reads 0 (inactive); that for `O=C[C@H](O)[C@@H](O)[C@H](O)[C@H](O)CO[C@@H]1O[C@H](CO)[C@@H](O)[C@H](O)[C@H]1O` [Gentiobiose], 3 (active). `O=C(O)[C@@H](O)[C@H](O)C(=O)O` [D-Tartaric acid]: the DuctApe activity index is 0 (inactive). Turning to `OC[C@@H](O)[C@@H](O)CO` [i-Erythritol], the DuctApe activity index was 0 (inactive). As for `NC(=O)CCC(=O)O` [Succinamic acid], the DuctApe activity index is 3 (active). For the compound `CC1OC(O)C(O)C(O)C1O` [L-Fucose], the DuctApe activity index is 0 (inactive).

With `CO[C@@H]1O[C@H](C(=O)O)[C@@H](O)[C@H](O)[C@H]1O` [b-Methyl-D-Glucuronic acid], the DuctApe activity index was 0 (inactive). On the same count and under the same terms, the result for `OC[C@H]1OC(O[C@H]2[C@H](O)[C@@H](CO)OC(O[C@H]3[C@H](O)[C@@H](CO)OC(O)[C@@H]3O)[C@@H]2O)[C@H](O)[C@@H](O)[C@@H]1O` (some centres not stated) [Laminarin] reads 0 (inactive); that for `O=C(O)CCC(=O)C(=O)O` [a-Ketoglutaric acid], 0 (inactive). Still for that read-out and setting: the result for `OC[C@H]1O[C@@H]2O[C@H]3[C@H](O)[C@@H](O)[C@@H](O[C@H]4[C@H](O)[C@@H](O)[C@@H](O[C@H]5[C@H](O)[C@@H](O)[C@@H](O[C@H]6[C@H](O)[C@@H](O)[C@@H](O[C@H]7[C@H](O)[C@@H](O)[C@@H](O[C@H]8[C@H](O)[C@@H](O)[C@@H](O[C@H]1[C@H](O)[C@H]2O)O[C@@H]8CO)O[C@@H]7CO)O[C@@H]6CO)O[C@@H]5CO)O[C@@H]4CO)O[C@@H]3CO` [b-Cyclodextrin] reads 0 (inactive). For the compound `O=C(O)C(=O)O` [Oxalic acid], the DuctApe activity index was 0 (inactive). `OC[C@@H](O)[C@H](O)[C@@H](O)CO` [Xylitol]: the DuctApe activity index is 0 (inactive).

As to `CC(=O)N[C@@H](CO)[C@@H](O)[C@H](O)[C@H](O)CO` [N-Acetyl-D-Glucosaminitol], the DuctApe activity index was 0 (inactive). The same measure, in the same setting: with `OC[C@H]1O[C@@H](O[C@@H]2[C@@H](CO)OC(O)(CO)[C@H]2O)[C@H](O)[C@@H](O)[C@H]1O` (mixture of isomers) [Lactulose] the figure was 3 (active); with `O=C[C@@H](O)[C@H](O[C@@H]1O[C@H](CO)[C@H](O)[C@H](O)[C@H]1O)[C@H](O)CO` [3-O-b-D-Galactopyranosyl-D-Arabinose], 1 (inactive). On the same count and under the same terms, the result for `CC(O)(CC(=O)O)C(=O)O` (configuration not stated) [Citramalic acid] reads 0 (inactive); that for `OC[C@H]1O[C@H](OC[C@H]2O[C@H](O[C@H]3[C@H](O)[C@@H](O)[C@@H](O)O[C@@H]3CO)[C@H](O)[C@@H](O)[C@@H]2O[C@H]2O[C@H](CO)[C@@H](O)[C@H](O)[C@H]2O)[C@H](O)[C@@H](O)[C@@H]1O` [Glycogen], 0 (inactive); that for `O=C(O)CCC(=O)O` [Succinic acid], 3 (active). Same read-out and setting: the result for `CC(=O)C(C)=O` [2,3-Butanedione] reads 0 (inactive).

Staying with this assay, now noted: nutrient role (plate category): nitrogen.
For the compound `NCCN` [Ethylenediamine], the DuctApe activity index was 0 (inactive).

With `C[C@H](N)C(=O)N[C@@H](CC(=O)O)C(=O)O`, the DuctApe activity index is 1 (inactive). Same read-out and setting: the result for `NC(=O)C[C@@H](N)C(=O)O` [D-Asparagine] reads 1 (inactive); that for `N[C@H](CCC(=O)O)C(=O)O` [D-Glutamic acid], 0 (inactive). On to `CC(O)C(N)=O` (racemic) [DL-Lactamide], for which the DuctApe activity index was 0 (inactive). For the compound `NC=O` [Formamide], the DuctApe activity index is 0 (inactive). On the same count and under the same terms, with `Nc1[nH]cnc2ncnc1-2` [Adenine] the figure was 0 (inactive); with `NCCCCN=C(N)N` [Agmatine], 0 (inactive). On the same count and under the same terms, with `CCC(N)C(=O)O` (racemic) [DL-a-Amino-N-Butyric acid] the figure was 1 (inactive).

The assay is the same for the next values; noted with them: nutrient role (plate category): phosphate & sulphur.
On to `Nc1ccn([C@@H]2O[C@H](CO)[C@@H](O)[C@H]2OP(=O)(O)O)c(=O)n1` [Cytidine 2`-Monophosphate], for which the DuctApe activity index was 3 (active). Turning to `CS(=O)(=O)CC[C@H](N)C(=O)O` [L-Methionine Sulfone], the DuctApe activity index is 0 (inactive). On the same count and under the same terms, with `Nc1ncnc2c1ncn2[C@@H]1O[C@H](CO)[C@@H](O)[C@H]1OP(=O)(O)O` [Adenosine 2`-Monophosphate] the figure was 2 (inactive); with `O=c1ccn(C2OC(COP(=O)(O)O)C(O)C2O)c(=O)[nH]1` (configuration not stated) [Uridine 5`-Monophosphate], 2 (inactive); with `CSC[C@H](N)C(=O)O` [S-Methyl-L-Cysteine], 1 (inactive). Same read-out and setting: with `O=S1(=O)CCCC1` [Tetramethylene Sulfone] the figure was 0 (inactive).
